# The list is not random: actives were taken first. Their share in the collection is about 3%.
# S16 viability: Cell viability qHTS assay in S16 Pmp22-F2sN cells; Potency, µM (titrated, usually from 57.5 µM), without a hit: at the highest dose activity change, negative = cytotoxicity, usual class: cytotoxic; S16 Pmp22-F2sN Schwann cells viability, CellTiter-Glo, 24 h; AID 1508642, 2021; 43,000 compounds, 0.48% hits; note: nearly all actives have a fitted effect of over 65% in size
#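 S16 Pmp22-F2sN Schwann cells (500-1,000/well) in phenol-red-free DMEM with 10% FBS received 23 nL compound by pin tool for 24 h at 37 °C. Viability was then read as CellTiter-Glo luminescence after 15 min at room temperature.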
# pS6 MEF inh: Acumen qHTS Assay for Inhibitors of the mTORC1 Signaling Pathway in MEF (Tsc2-/-, p53-/-) Cells: Sytravon; Tsc2-/- p53-/- MEF, phospho-rpS6 immunofluorescence/PI, 24 h; Potency, µM (top dose mostly 38.3 µM), inactives show at the top dose activity change, negative = inhibition, actives largely listed as inhibitors; 44,000 compounds, 0.78% hits; AID 493208, 2011;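 note: plate controls were DMSO for no effect and rapamycin for full effect; nearly all actives have a fitted effect of over 50% in size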
#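 Immunofluorescence of rpS6 phosphorylation in Tsc2-/-, p53-/- MEFs after 24 h compound exposure, normalized to propidium iodide signal. Activity is expressed as % positive cells, thresholded with 7.5 nM rapamycin.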
# p53null 32C kill: qHTS Screen for Compounds that Selectively Target Cancer Cells with p53 Mutations: Cytotoxicity of p53 Null Cells at the Permissive Temperature | H1299-neo p53 null cells, ATP luminescence, 24 h, 32C | Potency, µM (top dose mostly 46.1 µM), for the others: at the highest dose activity change, negative = cytotoxicity, usual class: cytotoxic | 55,000 compounds, 0.62% hits | AID 903, 2007;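 note: 0% = DMSO only and -100% = full killing by 100 µM tamoxifen; nearly all actives have a fitted effect of over 55% in size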
#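 Luminescent ATP readout gave cell viability of p53-null H1299-neo cells after a 24 h compound exposure at the permissive 32C. Titrations ran up to 46 uM, and AC50s were fitted with the standard Hill equation.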
# OvCa metastasis: Primary qHTS assay for Inhibitors of ovarian cancer metastasis using an organotypic tumor microenvironment (TME) model. SKOV3ip1-GFP adhesion/invasion on 3D omental model, fluorescence. Potency, µM (highest dose often 45.8 µM), inactives show at the top dose activity change, negative = inhibition, most hits filed as inhibitors. 46,000 compounds, 0.1% hits. AID 1963576, 2024;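 note: plate controls were DMSO wells for no effect and tomatine positive control wells for full effect; nearly all actives have a fitted effect of over 65% in size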
#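 Adhesion/invasion was scored as fixed GFP-labeled SKOV3ip1 cell counts (488/509 nm), normalized to DMSO and tomatine controls. Cancer cells in serum-free medium, with four compound doses (0.36-46 umol/L), sat 2 hr at RT then 16 hr at 37 C on a 48 hr fibroblast/mesothelial/ECM culture.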
# PMP22 txn prim: Cell-based coincidence reporter assay to measure PMP22 gene transcription in S16 Pmp22-F2sN cells - Primary screen. S16 Pmp22-F2sN Schwann cells (luciferase reporters placed in the Pmp22 gene), FLuc/NLuc coincidence luminescence, 24 h. 43,000 compounds, 2% hits. Potency, µM (top dose mostly 57.5 µM), inactives show top-dose activity change, negative = inhibition, actives largely listed as inhibitors. AID 1508649, 2021; active = clear falling dose curves in both reporters; inconclusive = both reporters move, but less clearly or upward; inactive = either reporter flat; the % is the NLuc reporter signal
#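 Schwann cells carrying the coincidence reporter were exposed to library compounds for 24 h at 37C, then lysed and read for FLuc and, after quenching, NLuc luminescence on a CCD imager.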
# p53null 39C kill: qHTS Screen for Compounds that Selectively Target Cancer Cells with p53 Mutations: Cytotoxicity of p53 Null Cells at the Nonpermissive Temperature; H1299 p53-null (neo) cells, 39C, ATPlite viability, 24 h; Potency, µM (series often up to 46.1 µM), inactives show at the highest dose activity, negative = cell killing, most hits filed as cytotoxic; 55,000 compounds, 0.97% hits; AID 904, 2007;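 note: 0% = DMSO only and -100% = full killing by 100 µM tamoxifen; nearly all actives have a fitted effect of over 50% in size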
#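 Following overnight plating at 37C (600 cells/well), H1299-neo or H1299-p53A138V cells are dosed up to 46 uM. Incubation lasts 24 hr at 39C before ATP detection.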
# The depositor's hits bear a star; i = inactive; ? = inconclusive; . = no result shown. Unless noted, calls come from the whole dose curve; as a rule, active = well fitted curve in the direction sought with a large enough effect; inconclusive = small, poorly fitted or top-dose-only effect, or another doubt; inactive = no such curve, though single readings can be large; an effect the other way counts as inactive or inconclusive. Unless noted, % is set by controls: 0 for no effect and ±100 for the full control effect; potency is the fitted concentration of half-maximal effect.
SMILES,S16 viability,pS6 MEF inh,p53null 32C kill,OvCa metastasis,PMP22 txn prim,p53null 39C kill
Cc1ccc(-c2cnc(C3CC3)o2)cc1S(=O)(=O)Nc1cccc(C#N)c1,?,0.0%,-14.5%,-22.1%,?,4.0%
COc1ccc(Cl)cc1NS(=O)(=O)c1cc(-c2cc(C)no2)ccc1C,-18.8%,-23.7%,-5.0%,-21.7%,-9.2%,-19.8%
Cc1ccccc1NC(=O)c1c2c(nc3ccccc13)C(=O)N(C1CCCCC1)C2,-0.5%,-16.0%,6.9%,27.8%,?,-17.1%
O=C(NCCc1ccccc1)c1ccc(Nc2nc3ccccc3n3nnnc23)cc1,28.2µM*,-1.9%,?,-9.8%,?,?
CN(C)CCNC(=O)c1ccc(Cn2c(SCc3ccc(F)cc3)nc3cccnc32)cc1,-18.0%,-5.5%,-10.8%,-17.0%,10.4%,-10.0%
CCOc1ccc2oc(=O)cc(CN3CCN(c4ccccc4)CC3)c2c1,-23.6%,4.8%,4.9%,?,?,9.9%
Cc1ccccc1NC(=O)c1ccc(Cl)c(S(=O)(=O)N2CCCCCC2)c1,?,9.4%,1.7%,-9.2%,-53.4%,?
Cc1ccc(C2c3c(-c4ccccc4O)n[nH]c3C(=O)N2CCc2ccccc2)cc1 (centres undefined),-25.2%,16.5µM*,45.2%,?,?,?
Cc1ccc(CNC(=O)c2cccc(Nc3nc4ccccc4n4nnnc34)c2)cc1,8.91µM*,-0.1%,-12.3%,-1.9%,11.3µM*,-22.7%
CC[C@H]1OC(=O)[C@H](C)C(=O)[C@H](C)[C@@H](O[C@H]2O[C@H](C)C[C@H](N(C)C)[C@@H]2O)[C@](C)(OC)C[C@@H](C)C(=O)[C@H](C)[C@H]2N(CCCCn3cnc(-c4cccnc4)c3)C(=O)O[C@]12C,.,.,.,4.4%,.,.
CCCCS(=O)(=O)c1oc(-c2ccc(F)cc2)nc1S(=O)(=O)c1ccc(C)cc1,?,4.14µM*,15.8µM*,-8.5%,8.43µM*,?
CCc1nnc(NC(=O)c2nc(S(=O)(=O)Cc3ccc(C)cc3)ncc2Cl)s1,?,?,?,?,?,15.8µM*
Cc1ccc2ncc(C(=O)c3ccc(C)c(C)c3)c(S(=O)(=O)c3ccccc3)c2c1,?,-5.8%,29.4%,4.3%,?,22.5%
COCCN1C(=O)c2[nH]nc(-c3ccccc3O)c2C1c1ccc(Cl)c(Cl)c1 (centres undefined),?,0.0%,50.6%,?,?,15.8µM*
C[C@H](c1ccc(F)cc1CCCC(=O)O)N(c1cc(F)ccc1F)S(=O)(=O)c1ccc(Cl)cc1,.,.,.,-2.0%,.,.
CCn1c(=N)n(CCOc2ccc(Br)cc2)c2ccccc21,?,13.1µM*,-20.9%,?,?,12.6%
CC1CCCN(CCCNC(=O)c2cc3c(Cl)nc4ccccc4c3s2)C1 (centres undefined),?,18.5µM*,2.2%,-6.1%,?,-28.8%
CCCN(CCC)S(=O)(=O)c1ccc(C(=O)Nc2cccc(-c3nc4ccccc4[nH]3)c2)cc1,?,-1.7%,17.2%,?,18.9µM*,15.5%
COc1ccc(-c2nc3cc(NC(=O)Cc4ccc(Cl)cc4)ccc3o2)cc1OC,7.4%,4.14µM*,?,-2.7%,?,10µM*
